Results taken from the antibiotic and cytotoxicity screens of Wong et al. (2023).
About 500 (1.3%) of roughly 39,000 compounds were called active. Only a selection was taken, and actives are over-represented in it overall.

tested on: S. aureus RN4220; assay: growth inhibition call (relative growth <= 0.2); settings: 50 µM

Growth inhibition call, inactive:
CO[C@H]1CN(C)C(=O)c2ccc(NC(=O)Nc3cccc(F)c3)cc2OC[C@H](C)N(C(=O)Nc2c(C)noc2C)C[C@@H]1C
CC(C)[C@@H](N)c1nc2c([nH]1)CCCC2
COc1ccc(NC(=O)N(C)C[C@@H]2OCCCC[C@H](C)Oc3ccc(NC(=O)c4ccncc4)cc3C(=O)N([C@H](C)CO)C[C@@H]2C)cc1
Cc1noc(C)c1NC(=O)Nc1ccc2c(c1)C(=O)N([C@H](C)CO)C[C@@H](C)[C@@H](CN(C)C(=O)Nc1c(C)noc1C)OCCCC[C@@H](C)O2
COc1ccc(CNC(=O)C[C@H]2CC[C@@H]3[C@@H](COc4ccc(NC(=O)C(C)C)cc4C(=O)N3C)O2)cc1
C[C@H]1CN([C@@H](C)CO)C(=O)c2cccc(NC(=O)c3cnccn3)c2O[C@H]1CN(C)Cc1ccc(C(=O)O)cc1
Cc1noc(C)c1NC(=O)Nc1ccc2c(c1)C(=O)N([C@H](C)CO)C[C@@H](C)[C@H](CN(C)Cc1ccc3c(c1)OCO3)OCCCC[C@@H](C)O2
Cc1ccc(S(=O)(=O)N(C)C[C@H]2OCCCC[C@@H](C)Oc3ccc(NC(=O)c4ccccc4)cc3C(=O)N([C@@H](C)CO)C[C@@H]2C)cc1
CO[C@@H]1CN(C)C(=O)c2ccc(NC(=O)Nc3cccc(Cl)c3)cc2OC[C@@H](C)N(C(=O)Nc2c(C)noc2C)C[C@H]1C
COc1nc(N)nc2c1ncn2[C@@H]1O[C@H](CO)[C@@H](O)[C@@H]1O
Cc1coc2c1C(=O)C(=O)c1c-2ccc2c1CCCC2(C)C
C[C@H](CO)N1C[C@H](C)[C@@H](CN(C)Cc2ccc(Oc3ccccc3)cc2)Oc2ccc(NS(=O)(=O)c3cccs3)cc2C1=O
C[C@@H]1CN([C@@H](C)CO)C(=O)c2cc(NC(=O)Nc3ccc(C(F)(F)F)cc3)ccc2O[C@@H]1CN(C)C(=O)Nc1ccc2c(c1)OCO2
C[C@@H]1CN([C@@H](C)CO)C(=O)c2cc(NC(=O)c3ccncc3)ccc2O[C@H]1CN(C)Cc1ccc(C(=O)O)cc1
NC(=O)CSc1nnnn1-c1ccccc1
Cc1ccc(S(=O)(=O)Nc2ccc3c(c2)CC(=O)N([C@@H](C)CO)C[C@H](C)[C@H](CN(C)S(=O)(=O)c2c(C)noc2C)O3)cc1
c1ccc(Nc2nc3c(ccc4ccccc43)s2)cc1
C[C@H]1CCCCO[C@H](CN(C)CC2CC2)[C@@H](C)CN([C@@H](C)CO)C(=O)c2cc(NC(=O)Nc3ccc(C(F)(F)F)cc3)ccc2O1
O=C1O[C@H](c2ccccc2)[C@H](c2ccccc2)N2[C@H]1[C@@H](C(=O)N1CCCCCCC1)[C@]1(C(=O)Nc3ccc(C#CC4=CCCCC4)cc31)[C@H]2c1ccc(O)cc1
C[C@@H]1CN([C@H](C)CO)C(=O)Cc2cc(NC(=O)CCCCCC(=O)Nc3ccccc3N)ccc2O[C@@H]1CN(C)C(=O)Nc1ccc(C(F)(F)F)cc1
Cc1ccc(-c2ccc3c(c2)O[C@H](CN(C)C(=O)NC(C)C)[C@@H](C)CN([C@@H](C)CO)S3(=O)=O)cc1
Cc1noc(C)c1NC(=O)Nc1ccc2c(c1)CC(=O)N([C@H](C)CO)C[C@H](C)[C@H](CN(C)Cc1ccc(Cl)c(Cl)c1)O2
CNC[C@@H]1Oc2cc(C#CCN(C)C)ccc2S(=O)(=O)N([C@@H](C)CO)C[C@@H]1C
C[C@@H]1CN([C@@H](C)CO)C(=O)c2cc(NC(=O)NC3CCCCC3)ccc2O[C@@H](C)CCCCO[C@H]1CN(C)S(=O)(=O)c1ccc(F)cc1
C[C@H]1CN([C@@H](C)CO)C(=O)c2cc(C#Cc3ccc(F)cc3)cnc2O[C@@H]1CN(C)CC1CCOCC1
Cc1noc(C)c1NC(=O)Nc1ccc2c(c1)CC(=O)N([C@H](C)CO)C[C@H](C)[C@H](CN(C)S(=O)(=O)c1cccs1)O2
COc1ccc(NC(=O)N(C)C[C@H]2Oc3c(NC(=O)CCCCCC(=O)Nc4ccccc4N)cccc3C(=O)N([C@H](C)CO)C[C@@H]2C)cc1
CO[C@H]1CN(C)C(=O)c2ccc(NC(=O)Nc3cccc(Cl)c3)cc2OC[C@@H](C)N(C(=O)Nc2c(C)noc2C)C[C@@H]1C
COc1ccc2c3c(n(c2c1)C)[C@@H](CO)N(Cc1ccccc1)C[C@]13CCN(CC1)C(=O)c1ccccc1F
COc1ccc([Si](C)(C)[C@H]2[C@H](CC(=O)N3CCC[C@H]3CO)O[C@@]3(C(=O)N(Cc4ccc(N5CCCCC5=O)cc4)c4ccccc43)[C@@H]2C)cc1
Cc1ccc(C(=O)N(CCCN)[C@@H](c2oc3cc(Cl)ccc3c(=O)c2Cc2ccccc2)C(C)C)cc1
C[C@@H]1CCCCO[C@@H](CN(C)Cc2ccc(C(=O)O)cc2)[C@@H](C)CN([C@H](C)CO)C(=O)c2cc(NC(=O)Nc3ccc(F)cc3)ccc2O1
O=C(Cn1ccc([N+](=O)[O-])n1)N1CCOCC1
CN(Cc1ccccc1)C(=O)[C@H](Cc1ccc2ccccc2c1)NC(=O)[C@@H]1CCCN1C(=O)Nc1ccccc1[N+](=O)[O-]
Cc1ccc(S(=O)(=O)N(C)C[C@@H]2OCCCC[C@@H](C)Oc3ccc(NC(=O)Nc4cccc5ccccc45)cc3C(=O)N([C@@H](C)CO)C[C@@H]2C)cc1
C[C@@H]1CCCCO[C@@H](CN(C)S(=O)(=O)c2cn(C)cn2)[C@@H](C)CN([C@H](C)CO)C(=O)c2cc(NS(=O)(=O)c3cn(C)cn3)ccc2O1
C[C@@H]1CCCCO[C@H](CN(C)C(=O)CCCN(C)C)[C@@H](C)CN([C@@H](C)CO)C(=O)c2cc(NC(=O)Nc3cccc4ccccc34)ccc2O1
CSc1ccc2c(c1)N(CCC1CCCCN1C)c1ccccc1S2.Cl (configuration not stated)
O=C(N[C@H](c1ccc(F)cc1)c1ccc2ccccc2n1)C1CCN(Cc2ccc3ccccc3n2)CC1
CCCN(C)C[C@H]1OCCCC[C@@H](C)Oc2ccc(NS(=O)(=O)c3ccc(Cl)cc3)cc2C(=O)N([C@H](C)CO)C[C@@H]1C
C[C@@H]1CN([C@H](C)CO)S(=O)(=O)c2ccc(C#CC3CCCCC3)cc2O[C@@H]1CN(C)C(=O)Cc1ccncc1
C[C@H]1CN([C@@H](C)CO)C(=O)c2cc(NC(=O)CCN3CCOCC3)ccc2O[C@H]1CN(C)CC1CCCCC1
Cc1cccc(S(=O)(=O)N2C[C@H](O)COC[C@@H]3O[C@@H](CC(=O)NCc4ccc5c(c4)OCO5)CC[C@H]32)c1
Cc1onc(-c2ccccc2)c1C#N
CC(C)NC(=O)Nc1ccc2c(c1)CC(=O)N([C@H](C)CO)C[C@@H](C)[C@@H](CN(C)C(=O)NC1CCCCC1)O2
CN(C)C1C(O)=C(C(N)=O)C(=O)C2(O)C(O)=C3C(=O)c4c(O)cccc4C(C)(O)C3CC12.Cl (configuration not stated)
O=C(C[C@@H]1CC[C@H]2[C@@H](COC[C@@H](O)CN2S(=O)(=O)c2ccc(Cl)cc2)O1)N1CCc2ccccc2C1
CN(C)CCC=C1c2ccccc2CCc2ccccc21.Cl
OCC(CO)NC1CC(O)(CO)C(O)C(O)C1O (configuration not stated)
C[C@H]1CN([C@@H](C)CO)C(=O)Cc2cc(NC(=O)CCC(F)(F)F)ccc2O[C@H]1CN(C)S(=O)(=O)c1cn(C)cn1
COCCCOc1cc(C[C@@H](C[C@H](N)[C@@H](O)C[C@H](C(=O)NCC(C)(C)C(N)=O)C(C)C)C(C)C)ccc1OC
COc1ccc2c3c([nH]c2c1)[C@@H](CO)N(C[C@]13CCN(CC1)C(=O)NC(C)C)C(=O)CN1CCOCC1
OC[C@H]1O[C@@H](OCc2ccccc2)[C@H](O)[C@@H](O)[C@@H]1O
Cn1cnc(S(=O)(=O)N[C@H]2C=C[C@@H](CC(=O)NCC3CC3)O[C@H]2CO)c1

Growth inhibition call, active:
C[C@@H](OC[C@@]1(c2ccccc2)CC[C@]2(CCC(=O)N2)CN1)c1cc(C(F)(F)F)cc(C(F)(F)F)c1
CCC(=C(c1ccccc1)c1ccc(OCCN(C)C)cc1)c1ccccc1.O=C(O)CC(O)(CC(=O)O)C(=O)O
C[C@H](CO)N1C[C@H](C)[C@H](CN(C)C(=O)Nc2ccc(C(F)(F)F)cc2)Oc2c(NC(=O)NC3CCCCC3)cccc2C1=O
O=C(Nc1ccc(S(=O)(=O)OCC(F)(F)C(F)(F)C(F)(F)C(F)F)cc1)NC1(C(F)(F)F)Oc2ccccc2O1
COc1ccc(C[C@H](N)C(=O)N[C@H]2[C@@H](O)[C@H](n3cnc4c(N(C)C)ncnc43)O[C@@H]2CO)cc1
CC1=C(C(=O)O)N2C(=O)[C@@H](NC(=O)[C@H](N)c3ccc(O)cc3)[C@H]2SC1
CCCCCc1c2c(cc(O)c1C(=O)O)OC(=O)c1c(cc(OC)cc1C(=O)CCCC)O2
CN(C)[C@@H]1C(=O)[C@@H](C(N)=O)C(=O)[C@@]2(O)C(=O)[C@H]3C(=O)c4c(O)ccc(Cl)c4[C@@H](O)[C@H]3C[C@@H]12
NCc1ccccc1CC(=O)NC1C(=O)N2C(C(=O)O)=C(CSc3nnnn3CC(=O)O)CSC12 (configuration not stated)
CC(C)(C)C1CCC(OC[C@@H](O)CN2CCC(CN3C(=O)c4cccc5cccc(c45)C3=O)CC2)CC1 (some centres not stated)
Cc1ccc(N(c2ccc(C)cc2)c2cccnc2)cc1
O=C(CN1CCOCC1)N/N=C/c1ccc([N+](=O)[O-])o1
COC1(NC(=O)Cc2cccs2)C(=O)N2C(C(=O)[O-])=C(COC(N)=O)CSC21.[Na+] (configuration not stated)
COC(=O)[C@@H](N)Cc1ccc(-n2cc(CCC(=O)NO)nn2)cc1
CO/N=C(\C(=O)N[C@@H]1C(=O)N2C(C(=O)O)=C(C)CS[C@H]12)c1csc(N)n1
O=c1[nH]c(=O)n([C@@H]2C[C@@H](O)[C@@H](CO)O2)cc1F
CCC[C@@H]1C[C@@H](C(=O)N[C@H]([C@H]2O[C@H](SC)[C@H](O)[C@@H](O)[C@H]2O)[C@@H](C)Cl)N(C)C1
CCN(CC)CCS(=O)(=O)[C@@H]1CCN2C(=O)c3coc(n3)CC(=O)C[C@H](O)/C=C(C)/C=C\CNC(=O)/C=C/[C@@H](C)[C@H](C(C)C)OC(=O)[C@@H]12
